In assay [1] the test system is Human papillomavirus type 1a protein E7 (residues 44-93). Kind of assay: HPV1a E7 fragment binders on microarrays, primary screen, biochemical, small-molecule microarray, residues 44-93, 635 nm fluorescence (AID 1108).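 Note: E7 fragment applied at 1 µg/mL in TBST for 1 h at 4 C; score combines spot fluorescence with its signal to noise ratio.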 To be noted: small-molecule microarray binding, fluorescence 635 nm; higher = more signal.
Assay [2] is described as follows: modulators of HCV replicon luciferase signal, primary screen, HCV replication inhibitor project, Huh7 cells, luciferase reporter (AID 1109).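 Note: huh7 hepatoma cells harbouring a luciferase neomycin HCV replicon reporter; luciferase luminescence as measure of HCV replicon replication; test concentration not given here.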 To be noted: 48 h, higher = more signal. A general note: In antiviral work, replicon cells carry a viral genome segment that copies itself.
In assay [3] the target is Left-right determination factor 2 (Homo sapiens) (UniProt O00292). As to the kind of experiment: LEFTY2 binders on small-molecule microarrays, primary screen, biochemical, small-molecule microarray, 635 nm fluorescence scan (AID 1110). As to conditions: LEFTY2 binding, higher = more signal.
Left-right determination factor 2 (Homo sapiens), sequence (O00292 whole entry, looked up): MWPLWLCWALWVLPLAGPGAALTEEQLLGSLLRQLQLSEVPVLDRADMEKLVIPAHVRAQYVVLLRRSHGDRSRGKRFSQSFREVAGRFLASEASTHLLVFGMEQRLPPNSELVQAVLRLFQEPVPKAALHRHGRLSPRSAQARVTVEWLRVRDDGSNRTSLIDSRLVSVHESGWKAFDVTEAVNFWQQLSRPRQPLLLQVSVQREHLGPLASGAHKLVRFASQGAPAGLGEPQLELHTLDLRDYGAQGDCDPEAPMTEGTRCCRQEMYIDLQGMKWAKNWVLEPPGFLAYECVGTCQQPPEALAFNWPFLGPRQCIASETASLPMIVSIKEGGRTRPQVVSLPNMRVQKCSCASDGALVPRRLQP
In assay [4] the target is Calmodulin-1 (Homo sapiens) (UniProt P0DP23). Kind of assay: CALM1 binders on microarrays, EGTA buffer, profiling panel, biochemical, small-molecule microarray, Cy5-labelled CALM1 (AID 1111).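 Note: labelled calmodulin applied in Tris saline Tween buffer holding calcium plus EGTA and DTT.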 As to conditions: Cy5-CALM1 binding fluorescence, higher = more signal.
Assay [5] shares this target. As to the kind of experiment: calcium-bound CALM1 binders on microarrays, profiling panel, artefact control for SMM control-protein annotation, biochemical, small-molecule microarray, Cy5-labelled CALM1, plus calcium (AID 1112).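 Note: score merges spot fluorescence with signal to noise from triplicate slides.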 As to conditions: Cy5-CALM1 binding fluorescence, higher = more signal.
Assay [6] in a line: small-molecule microarray binders of probe aWnt5a, primary screen, biochemical, biotinylated probe, 635/667 nm fluorescence (AID 1113).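 Note: score merges 667 nm fluorescence intensity with signal-to-noise per printed feature.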 To be noted: higher = more signal.
Assay [7] in a line: small-molecule microarray binders of probe aShh, primary screen, biochemical, biotinylated probe, 635/667 nm fluorescence (AID 1114).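 Note: probe is biotin-labelled aShh protein from a stem cell growth factor screen; measures binding of labelled protein to compounds printed on the slide; score merges feature fluorescence at 667 nm with signal-to-noise.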 To be noted: higher = more signal.
Assay [8] in a line: small-molecule microarray binders of probe aNog, primary screen, biochemical, biotinylated probe, 635/667 nm fluorescence (AID 1115).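 Note: probe is biotinylated aNog protein used at 0.15 µg/mL for 1 h at 4 C; z-score combines 667 nm fluorescence of each spot with its signal to noise.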 To be noted: higher = more signal.
The target in assay [9] is Torsin-1A-interacting protein 1 (Homo sapiens) (UniProt Q5JTV8). Kind of assay: LAP1 binders from COS7 cell lysate, primary screen, small-molecule microarray, 635/667 nm fluorescence (AID 1116). As to conditions: COS7-hLAP1 lysate binding, 635 nm fluorescence, higher = more signal.
Torsin-1A-interacting protein 1 (Homo sapiens), sequence (Q5JTV8 whole entry, looked up): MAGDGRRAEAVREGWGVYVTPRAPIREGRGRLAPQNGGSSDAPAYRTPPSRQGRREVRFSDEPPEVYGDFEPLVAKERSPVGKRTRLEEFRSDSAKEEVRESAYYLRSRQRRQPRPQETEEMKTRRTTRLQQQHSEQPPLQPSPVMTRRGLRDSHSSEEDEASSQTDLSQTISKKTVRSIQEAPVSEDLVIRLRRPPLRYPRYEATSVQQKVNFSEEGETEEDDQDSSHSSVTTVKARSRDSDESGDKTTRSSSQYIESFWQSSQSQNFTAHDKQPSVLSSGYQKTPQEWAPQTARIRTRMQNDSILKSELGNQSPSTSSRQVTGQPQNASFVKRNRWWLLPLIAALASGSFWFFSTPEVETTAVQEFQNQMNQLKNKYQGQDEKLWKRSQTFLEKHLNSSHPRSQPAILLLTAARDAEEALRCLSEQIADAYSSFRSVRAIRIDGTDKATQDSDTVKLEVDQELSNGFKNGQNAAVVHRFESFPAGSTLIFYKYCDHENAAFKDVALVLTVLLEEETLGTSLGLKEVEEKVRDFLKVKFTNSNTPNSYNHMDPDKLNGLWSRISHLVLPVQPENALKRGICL
Assay [10] deals with Alpha-bungarotoxin (Bungarus multicinctus) (UniProt P60615). Kind of assay: alpha-bungarotoxin binders on microarray, profiling panel, artefact control for SMM control protein annotation, biochemical, small-molecule microarray, Alexa647 label, 635/667 nm fluorescence (AID 1117). To be noted: alpha-BTX-A647 binding fluorescence, higher = more signal.
Alpha-bungarotoxin (Bungarus multicinctus), sequence (P60615 whole entry, looked up): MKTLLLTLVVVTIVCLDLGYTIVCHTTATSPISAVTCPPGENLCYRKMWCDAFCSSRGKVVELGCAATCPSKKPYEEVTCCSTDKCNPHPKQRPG
A further assay addresses Albumin (Bos taurus) (UniProt P02769). Kind of assay: bovine serum albumin binders on microarray, profiling panel, artefact control for SMM control protein annotation, biochemical, small-molecule microarray, Alexa647 label, 635/667 nm fluorescence (AID 1118).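 Note: score merges 667 nm emission intensity and signal-to-noise per printed compound spot.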 To be noted: BSA-A647 binding, fluorescence 635 nm, higher = more signal.
Assay [11] in a line: small-molecule microarray binders of probe aXIP, primary screen, biochemical, NeuroSMM set, 635/667 nm fluorescence (AID 1119).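 Note: probe is the protein aXip251-270 applied at 1 µg/mL to compound-printed slides; binding of probe to printed compounds measured as 667 nm fluorescence plus signal to noise.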 As to conditions: higher = more signal, called active from +8 up or from −8 down.
Assay [12] can be described thus: small-molecule binders of probe aNOTCH3, primary screen, biochemical, small-molecule microarray, 635/667 nm fluorescence (AID 1120).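 Note: probe is a biotin-tagged antibody raised against NOTCH3 rather than NOTCH3 protein; score merges spot fluorescence near 667 nm with spot signal to noise.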 As to conditions: higher = more signal.
A short description of assay [13]: small-molecule binders of probe aNOTCH2, primary screen, biochemical, small-molecule microarray, 635/667 nm fluorescence (AID 1121).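 Note: score merges feature fluorescence read at 667 nm with its signal to noise.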 To be noted: higher = more signal.
Assay [14] has as its target Carbonic anhydrase 2 (Homo sapiens) (UniProt P00918). As to the kind of experiment: CAII small-molecule binders, profiling panel, biochemical, small-molecule microarray, Alexa647-labelled CAII (AID 1122). To be noted: CAII-A647 binding fluorescence, higher = more signal.
Assay [15] in a line: COS7 lysate on small-molecule microarray, probe aHis, 635 nm (AID 1123).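 Note: z-score combines 667nm fluorescence intensity with signal-to-noise per printed compound spot.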 As to conditions: COS7 cell lysate, fluorescence, higher = more signal.
Assay [16] in a line: compound binding in COS7 lysate, probe aLAP1, primary screen, cell lysate, small-molecule microarray (AID 1124).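 Note: lysate comes from COS7 cells expressing LAP1 and is applied at 0.3 µg/mL; score merges spot fluorescence near 667 nm with signal-to-noise over triplicate slides.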 To be noted: probe aLAP1, fluorescence, higher = more signal.
A further assay concerns Sam68 (KHDRBS1). Kind of assay: Sam68 small-molecule binders, primary screen, biochemical, small-molecule microarray, 635 nm fluorescence (AID 1125).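 Note: score merges 667 nm channel intensity with signal to noise over triplicate slides.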 As to conditions: small-molecule microarray binding, higher = more signal.
Assay [17] deals with Chordin-like protein 2 (CHRDL2). Kind of assay: CHRDL2 small-molecule binders, primary screen, biochemical, small-molecule microarray, 635 nm fluorescence (AID 1126).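 Note: printed compound slides probed with Chrdl2 protein at 4 µg/mL for 1 h at 4 C; score merges 667 nm emission intensity with signal to noise over three replicate slides.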 To be noted: small-molecule microarray binding, fluorescence 635 nm; higher = more signal.
Assay [18] deals with Concanavalin-A (Canavalia ensiformis) (UniProt P02866). As to the kind of experiment: ConA small-molecule binders, primary screen, artefact control for SMM control protein annotation, biochemical, small-molecule microarray, Alexa647 label, 635 nm (AID 1127).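 Note: z combines 667 nm emission intensity with signal-to-noise across three replicate slides.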 As to conditions: ConA-A647 binding fluorescence, higher = more signal.
Concanavalin-A (Canavalia ensiformis), sequence (P02866 whole entry, looked up): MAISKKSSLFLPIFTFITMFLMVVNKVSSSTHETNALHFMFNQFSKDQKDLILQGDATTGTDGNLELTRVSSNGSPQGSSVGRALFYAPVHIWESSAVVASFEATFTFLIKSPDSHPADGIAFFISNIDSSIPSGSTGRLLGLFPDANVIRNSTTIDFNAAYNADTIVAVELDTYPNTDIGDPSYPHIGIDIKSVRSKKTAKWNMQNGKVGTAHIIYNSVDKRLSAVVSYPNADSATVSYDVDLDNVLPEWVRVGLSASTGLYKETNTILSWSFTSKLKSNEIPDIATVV

Active and inactive are the calls of the source.

Albumin (Bos taurus), sequence (P02769 whole entry, looked up): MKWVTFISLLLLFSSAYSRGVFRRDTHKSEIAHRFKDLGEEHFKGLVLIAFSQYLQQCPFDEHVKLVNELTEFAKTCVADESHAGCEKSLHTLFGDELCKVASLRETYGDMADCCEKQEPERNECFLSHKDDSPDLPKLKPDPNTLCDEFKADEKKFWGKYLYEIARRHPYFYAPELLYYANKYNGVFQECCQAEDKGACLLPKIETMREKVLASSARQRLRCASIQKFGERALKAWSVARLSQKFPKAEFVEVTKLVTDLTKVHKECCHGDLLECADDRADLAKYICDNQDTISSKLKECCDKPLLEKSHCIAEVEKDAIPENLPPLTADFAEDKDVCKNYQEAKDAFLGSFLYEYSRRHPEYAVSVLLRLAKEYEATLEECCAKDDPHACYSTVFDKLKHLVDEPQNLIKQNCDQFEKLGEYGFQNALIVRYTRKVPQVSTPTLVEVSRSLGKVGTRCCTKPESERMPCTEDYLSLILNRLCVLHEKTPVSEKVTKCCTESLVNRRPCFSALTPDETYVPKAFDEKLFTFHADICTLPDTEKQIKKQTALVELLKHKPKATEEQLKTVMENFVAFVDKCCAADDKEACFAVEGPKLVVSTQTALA

In the case of `[N-]=[N+]=Nc1ccccc1C[C@]1(C(=O)N2CCCCC2)N=C(c2ccc(OCCCO)cc2)O[C@H]1c1ccccc1N=[N+]=[N-]`, the composite z-score in assay [1] was 0.903; in [3], -0.0089; in [4], 1.46; in [5] it was 0.605; in [6] it was 0.2; in assay [7] it was 0.294. Further, the composite z-score in assay [8] came to 1.87; in assay [9], 1.21; in [10], 0.703; in the assay with Albumin (Bos taurus) it was 0.94; in [12], 0.311; in assay [13] it was 0.252. In addition, the composite z-score in assay [14] is 0.623; in assay [15] it was 2.91; in assay [16], 1.17; with Sam68 (KHDRBS1), 1.29; in [17] it was -0.292; in [18], 0.979. The same compound gave a z-score in assay [2] of -2.5. Further, in [11], the composite Z-score is 0.121 (inactive).

In the case of `CN1C(=O)C2C(C1=O)C1C=C(c3ccc(CO)cc3)C2C(C2CC2)N1Cc1cc2c(cc1Br)OCO2` (stereo not given), the composite z-score in [1] is 1.36; in assay [3], 0.72; in [4], 1.68; in [5], 0.6; in [6], -0.027; in assay [7], -0.0866. Also, the composite z-score stood at 1.04 in assay [8]; 2.24 in assay [9]; 1.73 in [10]; 1.03 with Albumin (Bos taurus); 0.211 in assay [12]; 0.109 in [13]. The composite z-score in assay [14] was 0.786; in assay [15] it was 3.13; in assay [16], 0.863; in the assay on Sam68 (KHDRBS1), 1.3; in assay [17] it was 0.258; in assay [18], 1.16. Moreover, the z-score in assay [2] was -1.11. Besides, the composite Z-score in assay [11] was 1.55 (inactive).

As to `C=C(CCCC)C(=O)CC[C@H](OC(C)=O)c1ccc(CO)o1`, the composite z-score is 0.478 in [1]; -0.0361 in assay [3]; -0.933 in assay [4]; -1.06 in assay [5]; -0.0182 in assay [6]; 0.13 in assay [7]. The composite z-score in assay [8] was -0.196; in [9] it was 1.43; in [10] it was -0.28; in the assay with Albumin (Bos taurus), -0.471; in [12] it was 0.0701; in assay [13] it was -0.117. For the same compound, the composite z-score was 0.637 in assay [14]; 0.136 in [15]; 0.164 in assay [16]; 0.865 with Sam68 (KHDRBS1); -0.149 in assay [17]; -0.0156 in assay [18]. The same compound showed a z-score in [2] of -0.72. In [11], the composite Z-score was 0.304 (inactive).

For the compound `CCOC(=O)C[C@H]1[C@H](OC(=O)c2ccc(C(=O)c3ccccc3)cc2)[C@@H](NC(=O)c2ccc3ccccc3n2)c2cc(OCCCO)ccc2N1C(=O)c1ccc2ccccc2n1`, the composite z-score in assay [1] was 1.03; in assay [3], 0.691; in assay [4], 0.338; in assay [5], -0.59; in [6], 0.0761; in assay [7], -0.0904. The composite z-score in assay [8] is -0.158; in assay [9] it was 1.92; in [10] it was 0.583; with Albumin (Bos taurus), 0.802; in [12], 0.16; in [13] it was -0.101. Further, the composite z-score was 0.245 in assay [14]; 0.847 in [15]; 0.808 in [16]; 0.616 with Sam68 (KHDRBS1); -0.0787 in assay [17]; 0.564 in assay [18]. The compound further returned a z-score in [2] of -0.931. Also, the composite Z-score in assay [11] is 0.525 (inactive).

Regarding `NC(=O)[C@]1(Cc2ccccc2)N=C(c2ccc(OCCCO)cc2)O[C@@H]1c1ccccc1`, the composite z-score is 1.33 in assay [1]; -1.02 in assay [3]; 1.35 in assay [4]; 0.744 in assay [5]; -0.0398 in [6]; 0.409 in [7]. Further, the composite z-score in [8] came out at 1.42; in [9], 1.51; in [10], 1.23; in the assay with Albumin (Bos taurus), 0.532; in assay [12], 0.106; in assay [13], 0.0959. The composite z-score was 0.865 in assay [14]; 2.53 in assay [15]; 0.583 in [16]; 0.827 with Sam68 (KHDRBS1); -0.0464 in [17]; 0.587 in assay [18]. This compound also displayed a z-score in assay [2] of -0.772. The composite Z-score in [11] was 0.702 (inactive).

On to `CC(C)(C)OC(=O)CC[C@@]1(C(=O)NCC(O)CO)N=C(c2ccc(OCCCO)cc2)O[C@@H]1c1ccccc1` (stereo not given in full), for which the composite z-score is 1.36 in assay [1]; -0.452 in [3]; -0.0155 in assay [4]; 0.924 in [5]; -0.0685 in assay [6]; 0.223 in assay [7]. The composite z-score was 0.487 in assay [8]; 3.12 in assay [9]; 1.04 in assay [10]; 1.01 with Albumin (Bos taurus); 0.178 in assay [12]; -0.0896 in [13]. For the same compound, the composite z-score was 0.892 in assay [14]; 3.67 in [15]; 1.34 in assay [16]; 0.965 in the assay with Sam68 (KHDRBS1); -1.65 in [17]; 0.537 in [18]. In assay [2], this compound returned a z-score of 0.821. Besides, the composite Z-score in assay [11] is 0.595 (inactive).

(Values after PubChem BioAssay.)
